SARS PLpro yeast: inhibitors of SARS-CoV papain-like protease in yeast; Potency, µM (series often up to 32.9 µM), without a hit: top-dose activity, positive = growth rescue, usual class: activators; AID 485353; S. cerevisiae expressing SARS-CoV PLpro, growth rescue; 0.19% of 330,000 active; calls by dose curve; further: potency means the concentration at half of the fitted maximal effect; 0% is about no effect; nearly all actives have a fitted effect of over 55% in size
Shiga toxin inh: blocks Shiga toxin action in Vero cells; Vero cells, Shiga toxin protein synthesis inhibition reporter; inhibition, % at 38.7 µM; 9.2% of 290,000 active; AID 2315; in the data active means inhibition mostly above about 28%, no sharp cut-off; inactive means mostly below about 43%; further: 0% is about no effect
AMA1-RON2 inh: disrupts binding of P. falciparum AMA1 to RON2. AID 720542. 0.2% of 360,000 active. AlphaScreen AMA1-biotinylated RON2 peptide binding. Potency, µM (doses to about 58.2 µM), for inactives: at the top dose activity change, negative = inhibition, hits mostly inhibitors;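 further: potency means the concentration at half of the fitted maximal effect; 0% = vehicle wells and -100% = peptide control; nearly all actives have a fitted effect of over 45% in size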
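AMA1 (3D7) with his tag at 25 nM final met compounds first, then biotinylated RON2 peptide at 25 nM; detection used donor plus acceptor beads, 10 µg/mL apiece, read by AlphaScreen after 30 min at room temperature.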
CHX counter: counter-screen for Shiga toxin inhibitors: cycloheximide protein synthesis inhibition. cell reporter, cycloheximide protein synthesis inhibition counterscreen. max response, %. 12% of 300,000 active; in the data active means max response mostly above about 13%, no sharp cut-off; inactive means mostly below about 14%; further: read at 38.3 µM for the half of the compounds with a filed dose; 0% is about no effect
AmpC inh no detg: inhibitors of E. coli AmpC beta-lactamase without detergent | P00811 | AmpC nitrocefin hydrolysis, absorbance 480 nm, 0.0001% Triton | Potency, µM (series often up to 57.1 µM), inactives show at the highest dose activity change, negative = inhibition, actives largely listed as inhibitors | 0.52% of 330,000 active;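 further: potency means the concentration at half of the fitted maximal effect; plate controls were no compound for no effect and no enzyme for full effect; nearly all actives have a fitted effect of over 20% in size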
Target sequence (P00811 whole entry, looked up): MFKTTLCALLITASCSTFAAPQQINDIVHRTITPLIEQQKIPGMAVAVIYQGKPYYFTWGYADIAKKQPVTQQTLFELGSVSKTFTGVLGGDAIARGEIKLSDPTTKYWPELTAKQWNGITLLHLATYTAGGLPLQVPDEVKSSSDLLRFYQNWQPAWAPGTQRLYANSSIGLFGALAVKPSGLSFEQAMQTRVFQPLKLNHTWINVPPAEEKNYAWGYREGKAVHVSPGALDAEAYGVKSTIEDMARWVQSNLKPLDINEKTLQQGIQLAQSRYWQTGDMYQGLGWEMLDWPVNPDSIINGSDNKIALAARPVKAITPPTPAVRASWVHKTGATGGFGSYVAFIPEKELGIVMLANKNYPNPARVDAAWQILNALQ
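20 mM phosphate pH 7.0 + 0.01% (detergent screen) or 0.0001% Triton X-100; 5.3 nM AmpC reagent; cpd preinc 15 min RT; nitrocefin (800 uM stock) to start; A480 q20 s × 4 min; Activity was normalised to no-enzyme and no-compound control wells.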
AmpC inh detg: AmpC beta-lactamase inhibition with detergent present. P00811. AmpC hydrolysis of nitrocefin, absorbance 480 nm, 0.01% Triton. Potency, µM (top dose mostly 114 µM), without a hit: at the top dose activity change, negative = inhibition, actives largely listed as inhibitors. 0.041% of 370,000 active. AID 485294;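 further: potency means the concentration at half of the fitted maximal effect; 0% = no-compound wells and -100% = no-enzyme wells; nearly all actives have a fitted effect of over 25% in size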
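20 mM phosphate pH 7.0 + 0.01% (detergent screen) or 0.0001% Triton X-100; 5.3 nM AmpC reagent; cpd preinc 15 min RT; nitrocefin (800 uM stock) to start; A480 q20 s × 4 min; Activity was normalised to no-enzyme and no-compound control wells.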
* hit, by the source's call; ? = inconclusive; nt = no result given; + = active, no number; [ ] = remark or other dose. Only a selection was taken, and hits are over-represented in it overall. Unless noted, the call rests on the fitted dose curve; in most records, active means well fitted curve in the direction sought with a large enough effect; inconclusive means small, poorly fitted or top-dose-only effect, or another doubt; inactive means no such curve, though single readings can be large; an effect the other way counts as inactive or inconclusive.

SMILES	SARS PLpro yeast	Shiga toxin inh	AMA1-RON2 inh	CHX counter	AmpC inh no detg	AmpC inh detg
COc1cccc(NC(=O)c2ocnc2C)c1	-7%	63*	6%	25*	-11%	3%
CC(C)c1ccc(-c2csc(NC(=O)c3cccs3)c2C(=O)O)cc1	1%	34*	-13%	15	-57%	2%
Oc1ccc(N=C/C=C/c2ccc(Br)cc2)cc1-c1nc2ccccc2s1	-4%	40*	nt	36*	-51%	-8%
CC(C)Cc1cc(C(=O)Nc2sc3c(c2C#N)CCCC3)no1	-18%	21	-3%	33*	-26%	?
Cc1ccc(C)c(C(=O)OCC(=O)Nc2cccc(S(=O)(=O)NC3=NCCCCC3)c2)c1	1%	-11	-9%	0	-6%	?
Cc1nc2nc(-c3ccccc3)[nH]n2c(=O)c1C	6%	44	-4%	15	-18%	-11%
COc1ccc(C2CCCN2C(=O)Nc2ccc(C)c(C)c2)cc1OC (centres undefined)	-1%	-8	-9%	-5	12%	?
Cc1cc(C(=O)N/N=C/c2c(C)nn(-c3ccccc3)c2C)c(C)o1	-1%	59*	4%	42*	7%	-8%
CC(=O)Nc1ccc(S(=O)(=O)N2CCC(C(=O)NCc3ccco3)CC2)cc1	-9%	-10	0%	-3	-9%	-9%
Cn1c2cc(Br)sc2c2cnn(Cc3c(F)cccc3Cl)c(=O)c21	-3%	nt	nt	nt	-24%	-11%
CCOC(=O)C/C(C)=N/NC(=O)CN(c1ccc(Br)cc1)S(=O)(=O)c1ccccc1	10%	15	84%	-2	22µM*	-1%
N#Cc1nc(-c2ccc(F)cc2)oc1NCCN1CCOCC1	0%	17	14%	2	0.63µM*	?
CC(C)(C)S(=O)(=O)/C(C#N)=C/Nc1ccccn1	-1%	-7	9%	-3	-11%	-16%
O=C1c2ccccc2N(Cc2ccc(Cl)cc2)C2=NCCN12	2%	-8	0%	-2	-24%	-17%
C/C(=N\NC(=O)Cc1ccc(Cl)c(Cl)c1)c1cccnc1	-3%	-8	70%	1	-16%	-7%
O=C(Nc1nc2ccc([N+](=O)[O-])cc2s1)C1CCCO1 (centres undefined)	-1%	112*	-10%	37*	-11%	3%
COC(=O)c1ccc(C)c(NC(=O)CCSc2ccccc2)c1	6%	-3	-6%	9	-20%	3%
CC(C)(C)c1ccc(C(=O)O/N=C(\N)c2ccccc2)cc1	-8%	74*	0%	60*	-26%	-6%
Cc1nc(NC(=O)C2CC3CCCC(C2)C3=O)sc1C (centres undefined)	4%	+	-1%	47*	4%	-1%
O=C(CSc1cccs1)NCCc1ccccc1	-2%	+	-2%	42*	-15%	-8%
COc1cc(/C=N/NC(=O)C(Cc2c[nH]c3ccccc23)NC(=O)OCC(C)C)cc([N+](=O)[O-])c1O (centres undefined)	10%	10	6%	-1	-52%	-17%
Cc1ccc(C2CCN(C(=S)NC(C)(C)C)C2)cc1 (centres undefined)	8%	76*	3%	31*	-11%	0%
CCOC(=O)c1c(C)[nH]c(-c2csc(C)n2)c1C	-6%	62*	-18%	33*	-17%	0%
COc1cc2c(cc1OC)/C(=C/c1ccc(Br)cc1)C(=O)OC2	-48%	-4	-9%[2.32 µM]	-7	22%	-9%
Nc1c(C(=O)c2ccccc2)oc2ccccc12	-6%	28	?	22*	-24%	-9%
SMILES	SARS PLpro yeast	Shiga toxin inh	AMA1-RON2 inh	CHX counter	AmpC inh no detg	AmpC inh detg
CN(C)/C=N/c1sc2c(c1C#N)CC(C)(C)NC2(C)C	25%	-1	11%	0	-16%	-10%
COc1ccc(OCc2ccc(C(=O)N3CCOCC3)cc2)cc1	-15%	56*	-6%	28*	21%	10%
N#CCCN1CCN(S(=O)(=O)c2ccc(S(=O)(=O)NCc3ccccc3)cc2)CC1	-6%	2	-1%	-4	10µM*	?
O=C(N1CCCCCC1)n1c(Cc2ccccc2)nc2ccccc21	27%	-4	-18%	-4	-11%	-2%
Cc1[nH]n(-c2ccccc2)c(=O)c1/C=N/NC(=O)COc1ccccc1[N+](=O)[O-]	14µM*	19	84%	1	-31%	-7%
Cc1csc(NC(=O)c2oc3ccccc3c2C)n1	-8%	nt	9%	nt	-9%	1%
CC(C)=CC(O)C/C(C)=C/COc1ccc2ccc(=O)oc2c1 (centres undefined)	-2%	38	-6%	8.6*	-10%	4%
Clc1ccccc1CSc1cc2c(nn1)-c1ccccc1CC2	-15%	165*	6%	42*	?	-2%
COc1ccc(-c2csc(N)n2)cc1F	-4%	64*	-5%	39*	-9%[11.4 µM]	-8%
CN(C(=S)NC(=O)C1CCCC1)c1ccccc1	nt	nt	8%	nt	nt	nt
O=C(Cc1coc2cc3c(cc12)CCC3)OCc1cc(=O)n2c(n1)sc1ccccc12	-4%	11	-19%	8	32µM*	-1%
COc1ccccc1-c1ccc(=O)n(CC(=O)NCc2ccco2)n1	-5%	18	4%	9	3%	-14%
Cc1ccc(NC(=O)c2sc3nc[nH]c(=O)c3c2C)c(C)c1	-6%	23	-3%	27*	-25%	-2%
CC1=Nc2cc(C(=O)O)ccc2Sc2ccc(C)cc21	4%	36	10%	20*	-24%	3%
COC(=O)c1ccc(COc2ccc(C(C)(C)C)cc2)o1	-4%	145*	27%	90*	0%	-1%
COc1cccc(C(=O)/C=C/Nc2ccc(S(=O)(=O)Nc3onc(C)c3C)cc2)c1	26%	63*	-1%	44*	-27%	1%
COC(=O)c1c(NC(=O)c2cccc([N+](=O)[O-])c2)sc(C(N)=O)c1C	0%	-6	-6%	-1	-17%	-2%
Cc1ccc(CNS(=O)(=O)c2c(N)n(C)c(=O)n(C)c2=O)cc1	-4%	-4	4%	0	-6%	-7%
CN(C)C(=O)c1cn(-c2ccccc2)nc1-c1cccc([N+](=O)[O-])c1	0%	12	3%	-2	81%	3%
O=C(Oc1ccc2cc(Br)ccc2c1)N1CCCCCC1	-31%	58*	nt	48*	-21%	-15%
COc1ccccc1C(=O)NCC(=O)N=Nc1c(O)n(C(C)C)c2ccccc12	10%	-4	-24%	-4	-14%	-10%
CCn1nc(C)c(/C=N\NC(=O)c2cccc(OC)c2)c1C	-16%	18	3%	11	-1%	?
Cn1c(/C=N/NC(=O)c2ccccc2Br)nc2ccccc21	-2%	19	24%	15*	-1%	5%
COc1ccc(CN(C)C(=O)C2CCN(C(=O)Nc3ccccc3)CC2)cc1OC	2%	nt	9%	nt	-7%	0%
Cc1ccc(-c2csc(NCCn3c(C(F)(F)F)nc4ccccc43)n2)cc1	-1%	13	-10%	-2	-16%	-9%
